Active and inactive are the calls of the source. The calls were made as follows: active = hit-call score of the fitted dose curve at least 0.9, where 1 is the maximum; inactive = score below 0.9.
The compounds below were run against human Receptor-type tyrosine-protein phosphatase F (PTPRF/LAR), PTPRF (gene 5792) (UniProt P10586) (assay: ERF_TW_ENZ_hPTPRF: Eurofins (ERF) Enzymatic LeadHunter Assay for human Receptor-type tyrosine-protein phosphatase F (PTPRF/LAR)).
human Receptor-type tyrosine-protein phosphatase F (PTPRF/LAR), PTPRF (gene 5792), sequence (P10586 whole entry, looked up): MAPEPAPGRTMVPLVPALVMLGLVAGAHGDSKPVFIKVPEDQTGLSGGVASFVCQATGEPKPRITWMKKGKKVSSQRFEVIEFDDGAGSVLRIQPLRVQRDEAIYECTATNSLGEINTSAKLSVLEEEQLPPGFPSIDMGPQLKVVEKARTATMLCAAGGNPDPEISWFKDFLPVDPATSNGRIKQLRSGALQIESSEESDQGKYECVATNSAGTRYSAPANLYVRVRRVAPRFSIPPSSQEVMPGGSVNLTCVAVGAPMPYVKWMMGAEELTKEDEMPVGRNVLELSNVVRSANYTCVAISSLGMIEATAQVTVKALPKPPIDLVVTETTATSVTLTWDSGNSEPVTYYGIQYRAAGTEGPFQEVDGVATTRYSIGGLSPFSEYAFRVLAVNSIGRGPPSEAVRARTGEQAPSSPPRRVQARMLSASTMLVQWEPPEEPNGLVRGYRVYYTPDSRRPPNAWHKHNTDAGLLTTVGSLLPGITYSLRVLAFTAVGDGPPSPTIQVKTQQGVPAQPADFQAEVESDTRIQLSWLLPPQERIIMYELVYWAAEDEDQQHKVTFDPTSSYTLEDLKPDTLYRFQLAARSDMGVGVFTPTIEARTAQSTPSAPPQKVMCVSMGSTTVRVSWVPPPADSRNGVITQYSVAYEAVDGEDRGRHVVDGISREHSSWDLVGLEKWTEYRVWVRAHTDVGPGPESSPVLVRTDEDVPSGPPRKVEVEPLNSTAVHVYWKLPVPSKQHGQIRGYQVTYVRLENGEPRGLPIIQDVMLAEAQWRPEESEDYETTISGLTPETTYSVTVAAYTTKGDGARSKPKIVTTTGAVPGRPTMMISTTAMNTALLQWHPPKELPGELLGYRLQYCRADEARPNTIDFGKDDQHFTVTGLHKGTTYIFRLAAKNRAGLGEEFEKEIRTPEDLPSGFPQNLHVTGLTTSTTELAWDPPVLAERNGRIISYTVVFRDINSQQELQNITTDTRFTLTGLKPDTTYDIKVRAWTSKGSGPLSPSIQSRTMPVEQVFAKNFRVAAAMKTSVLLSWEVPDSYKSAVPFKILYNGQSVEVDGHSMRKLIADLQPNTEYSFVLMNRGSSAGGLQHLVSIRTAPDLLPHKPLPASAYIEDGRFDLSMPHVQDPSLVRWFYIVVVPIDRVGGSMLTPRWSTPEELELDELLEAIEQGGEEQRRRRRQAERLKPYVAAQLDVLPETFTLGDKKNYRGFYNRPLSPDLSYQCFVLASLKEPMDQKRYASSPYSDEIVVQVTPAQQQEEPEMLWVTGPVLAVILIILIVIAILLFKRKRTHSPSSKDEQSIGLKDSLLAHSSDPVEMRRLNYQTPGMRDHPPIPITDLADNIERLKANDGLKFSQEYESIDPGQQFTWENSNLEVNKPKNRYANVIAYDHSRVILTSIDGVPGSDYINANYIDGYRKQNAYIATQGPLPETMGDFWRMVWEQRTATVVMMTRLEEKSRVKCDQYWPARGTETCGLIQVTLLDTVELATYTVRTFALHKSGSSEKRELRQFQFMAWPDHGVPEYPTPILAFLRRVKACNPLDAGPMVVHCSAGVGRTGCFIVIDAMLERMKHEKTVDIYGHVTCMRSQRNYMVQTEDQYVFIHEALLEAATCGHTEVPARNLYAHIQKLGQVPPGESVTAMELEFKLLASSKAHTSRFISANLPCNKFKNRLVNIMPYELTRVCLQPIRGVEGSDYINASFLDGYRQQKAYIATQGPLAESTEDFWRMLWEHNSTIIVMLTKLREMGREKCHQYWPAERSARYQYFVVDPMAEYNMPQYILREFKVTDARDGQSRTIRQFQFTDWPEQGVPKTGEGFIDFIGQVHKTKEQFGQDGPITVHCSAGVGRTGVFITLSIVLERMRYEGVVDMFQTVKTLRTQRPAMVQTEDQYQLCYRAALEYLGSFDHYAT
Procedure: ERF_TW_ENZ_hPTPRF is a biochemical, single-readout assay that uses extracted gene-proteins in a cell-free assay. Measurements were taken 1 hour after chemical dosing in a 96-well plate. See LAR Human Phosphatase Enzymatic Assay, Panlabs.ERF_TW_ENZ_hPTPRF is an assay component calculated from the ERF_TW_ENZ_hPTPRF assay. It is designed to measure enzyme activity using a type of enzyme reporter as detected by fluorescence intensity with spectrophotometry technology.Data from the assay component ERF_TW_ENZ_hPTPRF was analyzed at the assay endpoint, ERF_TW_ENZ_hPTPRF, in the positive analysis fitting direction relative to DMSO as the negative control and baseline of activity. Using a type of enzyme reporter, loss-of-signal activity can be used to understand changes in enzymatic activity as they relate to gene PTPRF. To generalize the intended target to other relatable targets, this assay endpoint is annotated to the phosphatase intended target family, where the subfamily is receptorasA tyrosine phosphatase.
Human recombinant protein phosphatase LAR expressed in E. coli is used. Test compound and/or vehicle is preincubated with 0.48 ng/ml enzymedouble dagger for 15 minutes at 37C in modified HEPES buffer pH 7.2. The reaction is initiated by addition of 10 uM DiFMUP for 60 minutes. Determination of the amount of DiFMU formed is read spectrofluorimetrically at 358 nm/450 nm. […]
For `O=C(/C=C/c1ccc(O)cc1)CC(=O)/C=C/c1ccc(O)cc1`, the AC50 was 5 µM (active).
